Source: PubChem BioAssay (several laboratories)
The list is not random: actives were taken first. Their share in the collection is about 2.9%.
SMARCA2 act: activators of SMARCA2 function. MG213 cells, MMTV-luciferase reporter, dexamethasone, overnight. activation, % at 9.1 µM. actives 1% (n = 370,000); in the data active means activation above about 7.8%;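 further: 0% = vehicle wells and 100% = reference activator wells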
FXN GAA850 act: frataxin GAA850 promoter activation. HEK293 lucGAA850 FXN promoter luciferase reporter, 24 h; percent of 10 µM SAHA response. activation, % at 6 µM. actives 0.56% (n = 360,000). AID 540364;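 active means activation above the average of all compounds screened plus 3 SD, cutoff fixed separately per campaign, cut at about 7.5% in these data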;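 further: 0% = DMSO wells and 100% = 10 µM SAHA wells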
FAS TE block: FAS thioesterase (human) inhibition. AID 602261. P49327. actives 0.67% (n = 360,000). inhibition, % at 15 µM. recombinant FAS-TE, OMFH fluorogenic substrate, fluorescence endpoint;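 active means compounds whose normalised, plate-corrected inhibition of enzyme fluorescence in the single-dose primary screen is 50% or more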;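 further: 0% = DMSO with enzyme and 100% = substrate without enzyme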
KLK7 zymogen act: activators of human kallikrein-7 zymogen; purified proKLK7, EDANS-DABCYL substrate fluorescence; 100% is mature enzyme control, 0% vehicle; activation, % at 7 µM; P49862; actives 0.9% (n = 370,000);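 active means activation above the mean of all tested compounds plus 3 SD, computed per campaign excluding outliers beyond control limits, cut at about 13% in these data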
Target sequence (P49862 whole entry, looked up): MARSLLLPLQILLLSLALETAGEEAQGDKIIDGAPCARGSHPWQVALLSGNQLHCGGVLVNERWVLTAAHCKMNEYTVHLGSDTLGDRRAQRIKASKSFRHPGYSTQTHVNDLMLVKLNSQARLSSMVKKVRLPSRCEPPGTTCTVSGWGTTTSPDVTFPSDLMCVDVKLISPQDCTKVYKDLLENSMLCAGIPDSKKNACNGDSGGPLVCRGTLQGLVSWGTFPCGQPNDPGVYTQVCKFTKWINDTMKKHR
GAA30 FXN cntr: GAA30 FXN promoter activation counter-screen; activation, % at 6 µM; shares compounds with FXN GAA850 act; AID 588350; HEK293 lucGAA30 FXN promoter luciferase, 24 h; DMSO = 0%, 5 µM ipriflavone = 100%; actives 66% (n = 1,900);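 active means mean activation above the mean of solvent-only control wells plus 3 SD, cut at about 22% in these data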;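 further: counterscreen of GAA850 promoter hits where activity marks nonselective or luminescence artifacts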
FXN GAA850 conf: confirmation of GAA850 frataxin (FXN) promoter activators | shares compounds with FXN GAA850 act | HEK293 lucGAA850 FXN promoter luciferase reporter, 24 h; 100% = activation by SAHA | activation, % at 6 µM | actives 86% (n = 1,900);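 active means mean activation above a set limit taken from the primary screen, cut at about 8% in these data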;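 further: 0% = DMSO wells and 100% = 10 µM SAHA wells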
* hit, by the source's call.

Screening Cc1ccc(O)c(NC2=C(Cl)C(=O)N(Cc3ccccc3)C2=O)c1 returned SMARCA2 act 0, FXN GAA850 act 8.1*, FAS TE block 3, KLK7 zymogen act 0, GAA30 FXN cntr 21 and FXN GAA850 conf 12*.
For CCCCNC(=O)C1(C)CCCCN1C(=O)c1cc(-c2ccccc2)cs1 (stereo unspecified) the results were SMARCA2 act -3, FXN GAA850 act -2, FAS TE block 4 and KLK7 zymogen act -1.
Screening O=C(Nc1ccccc1)c1nc[nH]c1C(=O)NCCN(CCNC(=O)c1[nH]cnc1C(=O)Nc1ccccc1)CCNC(=O)c1[nH]cnc1C(=O)Nc1ccccc1 returned SMARCA2 act 2, FXN GAA850 act 0, FAS TE block 28 and KLK7 zymogen act 0.
`COC(=O)[C@H](C)NC(=O)NCc1ccccc1F` gave SMARCA2 act 0, FXN GAA850 act 9.4*, FAS TE block -7, KLK7 zymogen act 0, GAA30 FXN cntr 18 and FXN GAA850 conf 6.
Screening CCOC(=O)c1ccc(NC(=S)N(CCCN2CCCC(C)C2)Cc2cccs2)cc1 (stereo unspecified) returned SMARCA2 act -3, FXN GAA850 act -3, FAS TE block 16 and KLK7 zymogen act 1.
`Cc1ccc2nc3c(cc(C(=O)NCC4CCCO4)c(=N)n3CC3CCCO3)c(=O)n2c1` (stereo unspecified) gave FXN GAA850 act 0 and FAS TE block -5.
`CCOC(=O)c1c(CN2CCN(CCO)CC2)n(C)c2cc(Br)c(OC)cc12` gave SMARCA2 act 2, FXN GAA850 act 8.2*, FAS TE block -7, KLK7 zymogen act 0, GAA30 FXN cntr 23* and FXN GAA850 conf 18*.
Screening Cc1ccc(-c2cc(C(=O)OCC(=O)N(C)C3CCS(=O)(=O)C3)c3ccccc3n2)c(C)c1 (stereo unspecified) returned SMARCA2 act -1, FXN GAA850 act -1, FAS TE block 15 and KLK7 zymogen act 0.
`COc1ccc([C@@H]2[C@@H]3C(=O)N(C(C)(C)C)C(=O)[C@@H]3[C@]3(CC(C)C)C(=O)N(c4cccc(F)c4)C(=O)N23)cc1` gave SMARCA2 act 0, FXN GAA850 act 15*, FAS TE block 14, KLK7 zymogen act 0, GAA30 FXN cntr 46* and FXN GAA850 conf 16*.
Screening CCOc1ccc(N(CC(=O)NCCSc2ccccn2)S(=O)(=O)c2ccc(Cl)cc2)cc1 returned SMARCA2 act -2, FXN GAA850 act -1, FAS TE block 24 and KLK7 zymogen act -1.
`Cc1ccc(C(=O)CCS(=O)(=O)c2ccc(F)cc2)cc1` gave SMARCA2 act -2, FXN GAA850 act 1, FAS TE block 0 and KLK7 zymogen act 0.
For CCOC(=O)c1c(C)[nH]c(C(=O)OCCOc2ccccc2C)c1C the results were SMARCA2 act 3, FXN GAA850 act 9.5*, FAS TE block 14, KLK7 zymogen act 0, GAA30 FXN cntr 98* and FXN GAA850 conf 26*.
Screening [O-][n+]1ccc(CC(O)(C(F)(F)F)C(F)(F)F)cc1 returned SMARCA2 act 0, FXN GAA850 act 0, FAS TE block -7 and KLK7 zymogen act 1.
O[C@@H]1CN(CC2CCCCC2)[C@@H](c2ccc(Cl)cc2)C[C@H]1n1cc(C2CC2)nn1 was read as SMARCA2 act 2, FXN GAA850 act 0, FAS TE block 24 and KLK7 zymogen act 0.
Cc1ccc2c(COC(=O)c3ccccc3Cl)cc(=O)oc2c1 was read as SMARCA2 act 3, FXN GAA850 act 8.5*, FAS TE block 8, KLK7 zymogen act 0, GAA30 FXN cntr 126* and FXN GAA850 conf 42*.
Screening Cc1c(CCOC(=O)CC23CC4CC(CC(C)(C4)C2)C3)sc[n+]1CC(=O)c1ccccc1 returned SMARCA2 act -4, FXN GAA850 act 9.7*, FAS TE block 31, KLK7 zymogen act 1, GAA30 FXN cntr 12 and FXN GAA850 conf 14*.
Clc1nc(-c2cccnc2)nc2scc(-c3ccccc3)c12 was read as SMARCA2 act 5, FXN GAA850 act 8.1*, FAS TE block 28, KLK7 zymogen act 0, GAA30 FXN cntr 97* and FXN GAA850 conf 31*.
COc1ccc(-c2cc(C(=O)Nc3ccccc3O)c3ccccc3n2)cc1OC was read as SMARCA2 act 3, FXN GAA850 act 2, FAS TE block -7 and KLK7 zymogen act 1.
`O=C(N=C1SC2CS(=O)(=O)CC2N1c1ccc(Br)cc1F)C1CC1` (stereo unspecified) gave SMARCA2 act -4, FXN GAA850 act -1, FAS TE block -5 and KLK7 zymogen act 0.
